Screening data (PubChem BioAssay)
FLuc modulator: qHTS profiling assay for firefly luciferase inhibitor/activator using purifed enzyme and Km concentrations of substrates (counterscreen for miR-21 project) | Potency, µM (top dose mostly 57.5 µM), inactives show at the top dose activity change, negative = inhibition, usual class: inhibitors | 6.9% of 360,000 active | AID 588342, 2011 | purified FLuc, Km substrates, luminescence inhibition;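 also: plate controls were vehicle for no effect and reference inhibitor for full effect; nearly all actives have a fitted effect of over 55% in size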
Target sequence (P08659 whole entry, looked up): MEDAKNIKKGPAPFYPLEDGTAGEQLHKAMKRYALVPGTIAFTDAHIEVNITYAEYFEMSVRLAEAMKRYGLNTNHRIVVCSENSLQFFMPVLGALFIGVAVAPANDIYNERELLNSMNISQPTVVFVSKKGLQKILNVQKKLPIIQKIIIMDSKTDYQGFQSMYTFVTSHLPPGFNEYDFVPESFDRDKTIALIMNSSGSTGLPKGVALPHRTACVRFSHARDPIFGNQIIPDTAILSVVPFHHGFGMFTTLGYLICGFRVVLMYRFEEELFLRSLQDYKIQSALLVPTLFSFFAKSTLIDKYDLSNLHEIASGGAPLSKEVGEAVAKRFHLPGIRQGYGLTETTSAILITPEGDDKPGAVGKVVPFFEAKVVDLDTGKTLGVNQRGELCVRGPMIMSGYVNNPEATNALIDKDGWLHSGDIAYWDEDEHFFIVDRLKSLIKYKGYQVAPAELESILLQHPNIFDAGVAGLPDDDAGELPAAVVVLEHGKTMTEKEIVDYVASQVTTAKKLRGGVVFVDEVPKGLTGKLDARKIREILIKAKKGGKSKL
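Biochemical qHTS of compounds, final roughly 60 µM downward over six points, against 10 nM purified firefly luciferase using Km concentrations of substrates (10 uM D-luciferin, 10 uM ATP) in Tris acetate pH 7.5 buffer; luminescence output.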
SMN2 splice enh: qHTS Assay for Enhancers of SMN2 Splice Variant Expression; Potency, µM (doses to about 46.1 µM), for inactives: at the top dose activity change, positive = activation, actives largely listed as activators; 2.8% of 210,000 active; HEK293 SMN2-luciferase splicing reporter, luminescence, 30-36 h; also: % of control where 0% means no effect; nearly all actives have a fitted effect of over 55% in size
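HEK293 cells carry an SMN2 minigene-luciferase reporter in which exon 7 inclusion puts luciferase in frame. Cells were seeded at 2000 cells/well, attached for 10-12 hours, then exposed to compounds for 30-36 hours at 37C before ONE-Glo luminescence.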
ELG1 genotox: qHTS screen for small molecules that induce genotoxicity in human embryonic kidney (HEK293T) cells expressing luciferase-tagged ELG1. HEK293T ELG1-luciferase reporter, luminescence, 16 h. Potency, µM (series often up to 46 µM), without a hit: at the top dose activity change, positive = activation, actives largely listed as activators. 1.3% of 330,000 active; also: % of control where 0% means no effect; nearly all actives have a fitted effect of over 60% in size
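Step 1: seed 2,000 HEK293T ELG1-luciferase cells per well. Step 2: add compound or DMSO, incubate 16 hr at 37 °C. Step 3: ONE-Glo, 30 min at room temperature, read luminescence.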
ELG1 repair inh: qHTS screen for small molecules that inhibit ELG1-dependent DNA repair in human embryonic kidney (HEK293T) cells expressing luciferase-tagged ELG1; HEK293T ELG1-luciferase reporter, luminescence, 16 h; DNA damage induced by 5-fluorouridine; Potency, µM (doses to about 46.1 µM), without a hit: at the top dose activity change, negative = inhibition, usual class: inhibitors; 2.3% of 330,000 active; AID 504467, 2011; also: % is scaled to controls: 0 for no effect and ±100 for the full control effect; nearly all actives have a fitted effect of over 55% in size
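Reporter activity after DNA damage by 5-fluorouridine is monitored. Compound-treated cells incubate 16 hr at 37 °C, then ONE-Glo is added for 30 min before luminescence reading.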
NPC1 promoter act: qHTS Assay for NPC1 Promoter Activators | Potency, µM (series often up to 9.22 µM), without a hit: top-dose activation, usual class: activators | Huh7 NPC1 promoter luciferase reporter, 24 h | 2.4% of 320,000 active | AID 485313, 2010; also: % of control where 0% means no effect; nearly all actives have a fitted effect of over 60% in size
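Quantitative HTS used a cell-based reporter: Huh7 cells stably bearing the NPC1 promoter upstream of luciferase were treated with compounds for 24 h, and promoter activation was read as luminescence.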
Rab9 prom act: qHTS Assay for Rab9 Promoter Activators; Huh7 Rab9 promoter-luciferase reporter, luminescence, 24 h; Potency, µM (titrated, usually from 9.22 µM), for inactives: at the highest dose activation, negative = inhibition, most hits filed as activators; 2.8% of 320,000 active; also: % of control where 0% means no effect; nearly all actives have a fitted effect of over 60% in size
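Huh7 reporter line, Rab9 promoter upstream of luciferase. Compound exposure 24 h at 37 °C in reduced-serum medium with 10% FBS. Read-out: luminescence.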
* hit, by the source's call; ? = inconclusive; . = not tested or not shown; [ ] = dose if it differs, or a comment. Only some compounds are listed: those with a hit (about 9.4% of all), similar ones and a draw of the others. Calls follow the shape of the dose curve; as a rule, active = well fitted curve in the direction sought with a large enough effect; inconclusive = small, poorly fitted or top-dose-only effect, or another doubt; inactive = no such curve, though single readings can be large; an effect the other way counts as inactive or inconclusive. Potency is read from the fitted curve at half-maximal effect.

SMILES	FLuc modulator	SMN2 splice enh	ELG1 genotox	ELG1 repair inh	NPC1 promoter act	Rab9 prom act
CCn1cc(S(=O)(=O)c2ccc(OC)cc2)c(=O)c2cc(F)c(N3CCC(C)CC3)cc21	6%	.	.	.	.	.
Cc1cc(N)c2cc(NC(=O)/C=C/c3ccccc3Cl)ccc2n1	13µM*	.	5%	?	-8%	-20%
Cc1c(C(=O)Nc2nc(-c3ccccn3)cs2)oc2ccccc12	9.5µM*	.	-1%	5%	16%	7%
O=C(Nc1ccc(NC(=O)C2CC2)cc1)c1cccs1	13µM*	.	?	?	3.5µM*	1.3µM*
CCc1ccccc1NC(=O)C(=O)NCC(c1cccnc1)N1CCN(c2ccccc2F)CC1 (centres undefined)	-8%	.	.	.	.	.
O=C(N/N=C/c1cn(-c2ccccc2)nc1-c1cccs1)c1ccncc1	11µM*	2%	-2%	-12%	0%	-2%
CC(=O)c1sc(NC(=O)c2ccc(F)c(F)c2)nc1C	?	1%	16µM*	?	?	3.2µM*
O=C1c2ccccc2C(=O)c2c(NC3CCCCC3)ccc(Nc3ccc(S(=O)(=O)O)cc3)c21	.	-19%[9.22 µM]	.	.	.	.
O=C(C[n+]1cc(-c2ccccc2)n2c1CCCCC2)c1ccc(Br)cc1	-2%	-17%	-12%	?	-1%	-10%
CC1CCCCC1NC(=O)CSc1nnc(COc2ccccc2Cl)o1 (centres undefined)	21µM*	7%	1%	6%	3%	3%
C=CCNC(=O)Nc1ccc2oc(C)nc2c1	-11%	-6%	-4%	24%	7%	9%
NCCSCCC(=O)O	.	-5%[9.22 µM]	.	.	.	.
Cc1ccc2c(c1)-c1nc3ccccc3cc1C2=NC1CCCCC1	11µM*	6.3µM*	?	?	?	3.5µM*
Cc1cc(C)n(C(=O)c2cc3c(s2)CCCC3)n1	24µM*	8%	2%	?	18%	8%
Fc1ccc2[nH]c3c(N4CCN(C5CCCCC5)CC4)ncnc3c2c1	2%	.	-2%	-1%	-4%	-3%
CCOc1ccc(/C=C/C(=O)c2ccccc2)cc1OC	4.3µM*	1%	?	?	?	?
Cc1ccc(NC(=O)CNC(=O)c2ccco2)cc1	?	.	17%	?	?	4µM*
O=C(Nc1ccccc1)N1CCC2(CC1)CCN(C(=O)c1ccco1)CC2	.	-7%	.	.	.	.
Cc1ccc(Nc2nc3ccccc3s2)c(C)c1	0.6µM*	2.5µM*	2.1µM*	?	2µM*	1.3µM*
O=C(Nc1nnc(C2CC2)s1)c1ccc(Cl)nc1	12µM*	.	?	?	?	?
CCOC(=O)c1ccc(NC(=O)CSc2nnc(CNc3ccc(C)cc3)n2C)cc1	-7%	-10%	-3%	?	-3%	2%
CC(C)(C)c1ccc2c(c1)OC(C(=O)N/N=C\c1ccc[nH]1)CO2 (centres undefined)	?	.	-3%	-7%	-42%	-51%
COC(=O)c1sc2cccc(F)c2c1S(=O)(=O)NCc1ccc(F)cc1	0%	.	.	.	.	.
Oc1c(C2=NCCNC(C(F)(F)F)=C2)ccc2ccccc12	4.8µM*	11µM*	9.2µM*	?	2.8µM*	2.2µM*
COc1cc(-c2nnc(-c3cc(OC)c(OC)c(OC)c3)o2)cc(OC)c1OC	3%	23%	0%	8.2µM*	-1%	-4%
SMILES	FLuc modulator	SMN2 splice enh	ELG1 genotox	ELG1 repair inh	NPC1 promoter act	Rab9 prom act
Cc1ccc(-c2n[nH]c(=O)c3ccccc23)cc1S(=O)(=O)N(C)C	-1%	.	3%	-9%	-1%	0%
O=C(Nc1ccc2c(c1)OCO2)c1cc(-c2cccc(O)c2)on1	2.1µM*	.	10%	0%	7%	-2%
NCCC[C@@H](CC(=O)N[C@@H]1CCCC[C@H]1C(=O)N[C@H](CC(=O)N[C@@H](CCC(=O)O)CC(=O)O)Cc1ccccc1)NC(=O)C[C@H](CO)NC(=O)[C@@H]1CNCC[C@H]1N	.	-2%	.	.	.	.
Cc1cc(C(=O)N2CCN(S(C)(=O)=O)CC2)sc1-c1ccccc1	6%	-14%	6%	7%	-3%	-4%
COc1cc(CN2CCc3nc(Nc4ccc5c(c4)OCCO5)ncc3C2)cc(OC)c1OC	15µM*	.	.	.	.	.
CCOC(=O)Cc1csc(NC(=O)COc2ccc(OC)cc2)n1	19µM*	2%	3%	-15%	-1%	-2%
O=C(Nc1cc(-c2nc3ccccc3s2)ccc1Cl)c1ccc2c(c1)OCO2	11µM*	8%	6%	?	-1%	1%
COc1ccc(/C=N/Nc2nc(Nc3ccccc3)nc(N3CCCCC3)n2)cc1OC	1.1µM*	19%	-7%	5.8µM*	?	?
CC(NC(=O)COC(=O)CNC(=O)c1ccc(-c2ccccc2)cc1)c1ccccc1 (centres undefined)	17µM*	.	-2%	7%	6%	9%
Cc1ccc(C(=O)Nc2cccc(C(=O)N3CCN(C)CC3)c2)cc1	9.5µM*	11µM*	?	?	3.2µM*	4.5µM*
COc1ccc(Cn2c(CO)cnc2SCc2ccc(C)cc2)cc1	17µM*	.	.	.	.	.
C/C(=N\NC(=O)Cn1ccc(C(F)(F)F)n1)c1ccc2c(c1)OCO2	-7%	-7%	-3%	-1%	-2%	11%
CC(=O)Nc1nonc1-c1nnc(SCc2cccc(Br)c2)n1C	-3%	.	.	.	.	.
O=C(Nc1ccc(-c2noc(COc3ccccc3Cl)n2)cc1)c1ccco1	11µM*	11µM*	?	?	3.2µM*	?
COc1ccc(Nc2ncnc3sc(-c4ccccc4)cc23)cc1OC	12µM*	-6%	0%	?	1%	0%
Oc1c(C(c2ccccc2F)N2CCC3(CC2)OCCO3)sc2nc(-c3ccco3)nn12 (centres undefined)	-16%	.	.	.	.	.
CCOc1ccc(C(=O)NC2CC(=O)N(c3ccc(C)cc3)C2)cc1OCC (centres undefined)	4%	.	.	.	.	.
O=C(C1CCCCC1)N(CCN1CCN(c2ccccc2CO)CC1)c1ccccn1	.	-32%	.	.	.	.
